Pf growth 96h: inhibits malaria parasite growth, 96 h; P. falciparum luciferase reporter growth, 96 h; AID 504834; Potency, µM (titrated, usually from 28.7 µM), for the others: at the top dose activity change, negative = inhibition, most hits filed as inhibitors; hit rate 6.9% among 320,000; active = well fitted inhibition curve with a large enough effect; inconclusive = small, poorly fitted or top-dose-only effect, or another doubt; inactive = no such curve, though single readings can be large or run the other way; note: % is set by controls: 0 for no effect and ±100 for the full control effect
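Readout is luminescence from an integrated firefly luciferase in P. falciparum. Red cells, 2% hematocrit and 0.05% parasitemia final, were cultured with compound through two parasite generations (96 hours) at 37 C, 5% CO2.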
RE007 growth inh: less growth of the S. pombe RE007 Vpr strain; AID 651644; hit rate 0.21% among 360,000; Potency, µM (top dose mostly 92.2 µM), for the others: at the highest dose activity change, negative = less growth, actives largely listed as inhibitors; S. pombe RE007 Vpr strain, BacTiter-Glo ATP luminescence, 24 h; active = well fitted falling curve with a large enough effect; inconclusive = small, poorly fitted or top-dose-only effect; inactive = no such curve, though single readings can be large or run the other way; note: % is set by controls: 0 for no effect and ±100 for the full control effect; nearly all actives have a fitted effect of over 50% in size
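Fission yeast strain RE007, carrying one chromosomally integrated HIV-1 vpr copy, was seeded at OD 0.01 in PMG+AL medium with 23 nL pinned compound. After 24 h at 30 °C and 99% humidity, viability was read by BacTiter-Glo luminescence.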
NS1 function inh: blocks influenza NS1 protein function | Potency, µM (highest dose often 46.1 µM), for inactives: at the highest dose activity, positive = more growth | hit rate 0.4% among 270,000 | AID 2326; note: actives are rising curves; nearly all actives have a fitted effect of over 50% in size
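Recovery from NS1-induced slow growth read by OD600 in budding yeast switched to galactose assay medium (pH 6.0, -URA) at 1:100 dilution. Compound 23 nl per well; the matching strain lacking NS1 serves as control.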
SARS PLpro yeast: inhibitors of SARS-CoV papain-like protease in yeast. S. cerevisiae expressing SARS-CoV PLpro, growth rescue. Potency, µM (series often up to 32.9 µM), for the others: top-dose activity, positive = growth rescue, actives largely listed as activators. hit rate 0.19% among 330,000; note: 0% is about no effect; nearly all actives have a fitted effect of over 55% in size
Pf growth 48h: inhibits P. falciparum growth in the first generation, 48 h; P. falciparum luciferase growth in erythrocytes, 48 h; hit rate 5.9% among 310,000; Potency, µM (top dose mostly 28.7 µM), inactives show at the highest dose activity change, negative = inhibition, hits mostly inhibitors; active = well fitted inhibition curve with a large enough effect; inconclusive = small, poorly fitted or top-dose-only effect, or another doubt; inactive = no such curve, though single readings can be large or run the other way; note: % is set by controls: 0 for no effect and ±100 for the full control effect
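First compound was added to culture medium, then infected red cells at 0.1% parasitemia and 2% hematocrit (final). After incubation at 37 C under 5% CO2, luciferase detection reagent was dispensed and light output recorded.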
* = called active by the depositor; u = inconclusive; x = no result given; ! = repeats disagree; [ ] = dose if it differs, or a comment. Most compounds without a hit are left out; they make up all but 9.5% or so of the library. Unless noted, calls come from the whole dose curve. Potency is the fitted concentration of half-maximal effect.

SMILES	Pf growth 96h	RE007 growth inh	NS1 function inh	SARS PLpro yeast	Pf growth 48h
CCOC(=O)N1CCN(CC(O)COCCC23CC4CC(CC(C4)C2)C3)CC1 (stereo unspecified)	-99%	12%	-20%	-11%	x
CCOC(=O)c1c(CSC(=N)N)n(-c2ccc(C)cc2)c2cc(Br)c(OC(C)=O)cc12	3.3µM*	19%	18%	-7%	7.4µM*
COC(=O)C1=C(c2cccc(OCc3ccccc3)c2)C[C@@H]2CC[C@H]1N2C(=O)NCc1cc(C)oc1C(F)(F)F	u	1%	x	0%	4.7µM*
OCC1(Cc2ccc(Cl)cc2)CCN(CC2CC=CCC2)CC1 (stereo unspecified)	49%	4%	-2%	0%	6.6µM*
Nc1nc2ccccc2n1/N=C/c1ccc([N+](=O)[O-])s1	1.5µM*	-13%	-20%	-53%	u
O=C(N/C(=C/c1ccc(Br)cc1)C(=O)N1CCCCC1)c1ccccc1F	-29%	2%	13%	3%	u
COc1cc(/C=C/c2nc3ccccc3c(=O)n2-c2ccc(O)cc2)ccc1O	u	11%	8%	0%	-10%[0.00184 µM]
Cc1cc(C(=O)OCn2nnc3ccccc3c2=O)c(C)n1-c1ccccc1	1.9µM*	7%	u	-1%	u
Nc1nnc(SCC(=O)NNC(=O)c2ccccc2F)s1	x	-3%	x	5%	x
CC(C)OCCCNC(=O)c1ccc2c(c1)NC(=O)c1ccccc1S2	2%	-5%	-2%	2%	3.7µM*
COc1ccc(C(O)C(CN2CCOCC2)c2ccccc2)cc1F (stereo unspecified)	u	-1%	-8%	5%	6.6µM*
COc1ccc(C(=O)Nc2cc(-c3ccccc3)nn2-c2ccccc2F)cc1	u	13%	x	8%	u
CC(=O)c1csc(CS(=O)(=O)c2ccccn2)n1	10%	4%	4%	-1%	14%
CCOC(=O)c1sc(NC(=O)c2cccc(S(=O)(=O)N3CCN(C)CC3)c2)cc1C	-9%	-7%	-5%	6%	2.3µM*
O=C(COc1ccc(S(=O)(=O)N2CCOCC2)cc1)Nc1ccc(Cl)c(C(F)(F)F)c1	-4%	16%	-24%	0%	9.3µM*
CC(=O)C12CCCCC1CC1C3CC(C)C4(O)CC(=O)CCC4(C)C3CCC12C (stereo unspecified)	9.3µM*	-9%	-3%	-2%	0%
CCC(C)(C(=O)NC1CCCC1)N(Cc1cccs1)C(=O)c1ccccn1 (stereo unspecified)	2.9µM*	12%	x	0%	9%
CN(C)CCNc1nc2c(c(=O)[nH]c(=O)n2C)n1CC(O)COc1ccc(Cl)cc1 (stereo unspecified)	0%	-4%	4%	2%	-2%
O=C(NCC1CCCO1)c1sc(=S)n2c1[nH]c(=O)c1ccc(C(=O)N3CCCCC3)cc12 (stereo unspecified)	u	-7%	22%	-6%	10µM*
COC(=O)C(O)(c1ccc(N(C)C(=O)c2ccc(Cl)c(Cl)c2)cc1)C(F)(F)F (stereo unspecified)	-3%	12%	-10%	19%	-6%
COc1ccc2nc(-c3ccccc3)nc(SC)c2c1	x	6%	x	x	x
CCN1CCN(c2nc3c(c(=O)[nH]c(=O)n3C)n2Cc2ccccc2F)CC1	31%	-2%	9%	-1%	3%
CC(C)(C)NS(=O)(=O)c1ccc(CCC(=O)Nc2ccc3c(c2)OCCO3)cc1	-53%	x	3%	-11%	u
O=C(c1ccccc1)c1ccc(C(=O)N2CCN(c3ccccc3O)CC2)cc1	x	9%	x	x	x
C(=C\c1ccccc1)/CN1CCN(C(c2ccccc2)c2nnnn2Cc2ccccc2)CC1 (stereo unspecified)	x	-24%	x	x	x
CCCN1CCC(=O)N([C@H](CN=[N+]=[N-])CC(C)C)CC1	4.7µM*	-8%	15%	-5%	u
CCOc1cc(N2CCOCC2)c(OCC)cc1NC(=O)COC(=O)/C=C/c1ccc(OC(F)F)cc1	17%	-6%	x	5%	u
O=S(=O)(c1c(Cl)sc(Cl)c1Br)N1CCCC1	12µM*	-24%	-38%	-3%	u
CC(=O)Nc1ccc(-c2csc(NCc3ccccc3)n2)cc1	-19%	-4%	8%	-1%	6%

Screens (PubChem)
